Screening results: PubChem BioAssay, National Center for Advancing Translational Sciences (NCATS)
This is one part of a sample in which hits are shown more often than they occur.
Pf Dd2 inh: inhibitors of Plasmodium falciparum Dd2 growth. P. falciparum Dd2 growth, SYBR Green, 72 h. Potency, µM (doses to about 28.9 µM), inactives show at the highest dose activity, negative = inhibition, usual class: inhibitors. 120,000 compounds, 4.3% hits. AID 1347417; active means well fitted inhibition curve with a large enough effect;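 further: plate controls were DMSO vehicle for no effect and reference drug for full effect; nearly all actives have a fitted effect of over 65% in size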
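Infected erythrocytes (Dd2, 0.3% parasitemia, 2.5% hematocrit final) are added to compound in RPMI-1640/Albumax II medium, grown 72 h at 37C in low oxygen, then lysed with saponin/Triton-X containing SYBR Green and read by fluorescence.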
The depositor's hits bear a star; i = inactive; [ ] = dose if it differs, or a comment. Potency means the concentration at half of the fitted maximal effect.

SMILES | Pf Dd2 inh
Cc1noc(-c2cn(C3CCN(C(=O)c4cc(F)ccc4F)CC3)nn2)n1 | i
Nc1nc(C2CC(NC(=O)c3ccc(CO)cc3)C2)cc(=O)[nH]1 (stereo not given) | -10.8%
O=C(NCc1nnc2n1C(C(=O)O)CC2)c1ccc2c(c1)OC(F)(F)O2 (stereo not given) | 19.2%
CCN(CC)CCNC(=O)C1CCCN(c2ncnc3onc(C)c23)C1 (stereo not given) | -8.6%
Cc1cc(C)cc(C(=O)NCCn2ccn3nc(-c4ccc(C)cc4C)cc3c2=O)c1 | -3.9%
O=C(O)c1cccc(-c2cnc3ccccc3c2)c1 | 31.5%[44.1 µM]
CCN1CCN(CCCNC(=O)c2cnn(-c3ccc(OC)cc3)c2C2CCN(C(=O)OC(C)(C)C)CC2)CC1 | -24.9%
O=c1c(S(=O)(=O)c2ccccc2)cn(Cc2ccccc2)c2cc(N3CCCC3)c(F)cc12 | -5.1%
Cc1ccc(Cl)cc1N1CCN(C(=O)c2cnn(C)c2C2CCN(C(=O)OC(C)(C)C)CC2)CC1 | 3.98µM*
COCCO[C@H]1COCCN(S(=O)(=O)c2ccc(F)cc2)C1 | 7.6%[44.1 µM]
N#Cc1ccc(C(=O)N2CCC3(CC2)NC(=O)N(Cc2ccccc2Cl)C3=O)cc1 | 2.51µM*
CCOc1ccc(CNC(=O)CCC(=O)N2CC3CCCN3c3ccccc32)cc1 (stereo not given) | 12.6µM*
CC1=C[C@@H](CNC(=O)c2cncnc2)[C@H](C(C)C)C[C@H]1Cc1nnc(-c2ccccc2F)o1 | -4.6%
O=C(CC1=C2CCCCC2NC1=O)NCC1CC1 (stereo not given) | 2.4%
Cc1ccc(C)c(C(=O)N2CCC3(CC2)NC(=O)N(c2ccccc2)N3)c1 | i
O=C(Nc1ccc(Cl)cc1)c1cc2n(n1)CC(c1ccc3c(c1)OCO3)OC2 (stereo not given) | i
COc1ccc(-c2cc3c(=O)n(CCNC(=O)c4ccc(F)cc4)ccn3n2)cc1 | i
O=C1CC2CCN(Cc3cccc(C(F)(F)F)c3)CC2CCN1 (stereo not given) | -9.7%
O=C(O)c1ccc(-c2cccnc2)cc1 | 1.3%[44.1 µM]
Cc1ccc(-c2nnc(Nc3cccc(Br)c3)c3ccccc23)cc1S(=O)(=O)N1CCN(C)CC1 | 7.94µM*
O=C1NCCCCCCN(C(=O)c2cnccn2)[C@H]2CCC[C@@H]12 | 1.8%
O=C([C@@H]1C[C@H](F)CN1C(=O)Cc1ccccc1F)N1CCCCC1 | -11.3%
c1ccc(CN2CCNc3cc(-c4ccncc4)ncc3C2)cc1 | -25.5%[44.1 µM]
CCN1CCC(N(Cc2ccc3c(c2)OCO3)C(=O)Nc2cc(Cl)ccc2C(=O)OC)CC1 | 3.55µM*
CCCCCC(=O)Nc1nc2c(s1)C[C@@H]1[C@](C)(CO)[C@H](O)CC[C@@]1(C)[C@@H]2CC(=O)NCc1cc(F)cc(F)c1 | 7.94µM*
SMILES | Pf Dd2 inh
COc1ccc(CN2C(=O)c3oc4ccc(F)cc4c(=O)c3C2c2ccc(O)cc2)cc1 (stereo not given) | -12.4%
Cc1nc(CN2Cc3nc(-c4ccccc4)ccc3OCC2=O)cs1 | -16.5%[44.1 µM]
O=C(NC[C@H]1OC[C@@H](N(Cc2ncc[nH]2)Cc2ncc[nH]2)[C@@H]1O)c1ccccc1 | -20.0%[44.1 µM]
CN1CCC(C(=O)N2Cc3ccccc3CC3(CCCN(Cc4cccnc4)C3)C2)CC1 (stereo not given) | 8.91µM*
CCN(CC)CCNC(=O)C1CCCN(c2nnc(C)c3c(C)n(-c4ccc(Cl)cc4)nc23)C1 (stereo not given) | 11.2µM*
Cc1noc(C)c1-c1cn(CCNS(=O)(=O)c2ccc(Cl)cc2)nn1 | -20.7%
COc1ccc(C(=O)N2CCC3(CC2)COc2ccccc2CN3)cc1 | 1.41µM*
CN1CCC2(C1)CN(Cc1ccccc1)c1ccc(C(=O)NC3CCC3)cc12 (stereo not given) | -10.2%[44.1 µM]
CCOC(=O)c1c(C)oc2nc(C)nc(NCC3CCN(Cc4cccc(Cl)c4)CC3)c12 | -18.1%
COc1ccc(OC)c(NC(=O)c2noc3c2CCCC3)c1 | -13.7%
CCS(=O)(=O)N1CCOc2ccc(CN3CCc4ccccc4C3)cc2C1 | -7.7%
Cc1cc(-c2nc3ncccc3o2)ccc1NC(=O)COc1cc(C)c(Cl)c(C)c1 | 4.1%
COc1ccc(F)c(CN2CCCC(O)(CN(C)Cc3cc(C)on3)C2=O)c1 (stereo not given) | -5.4%
COc1cccc(C(=O)Nc2cc(-c3ccccc3)no2)c1 | -1.0%
Cc1nn(-c2ccccn2)c(C)c1[C@@H]1C=C[C@@H](NC(=O)CCC(=O)O)C1 | i
COc1cc2ncc(C(=O)c3ccc(C)cc3)c(N3CCCCC3)c2cc1OC | -12.1%
COc1ccc2c(c1)CN(Cc1ccccc1)CC[C@H]1COC(=O)N21 | -9.8%[44.1 µM]
O=C(c1cc2ccccc2o1)N1CCC2(COc3ncccc3S(=O)(=O)N2)C1 (stereo not given) | 20.6%
COCCNc1ccc(-c2nc(-c3ccco3)no2)cc1[N+](=O)[O-] | -21.2%
Cc1ccc2oc(=O)c3cnn(CC(=O)Nc4ccc(Br)cc4C)c3c2c1 | -6.0%
